Only some compounds are listed: those with a hit (about 2.1% of all), similar ones and a draw of the others.
YB-1 expression: inhibitors of YB-1 gene expression, primary screen, cell-based, fluorescence; 0.37% of 30,000 active; delta delta Cp (YB-1 minus CDIP) (no concentration beside the values); U2OS, qRT-PCR YB-1 vs CDIP delta delta Cp, 16 h; hits give high values; zero = DMSO, each unit about twofold;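 active means delta delta Cp rounded down to an integer at or above 3, about 3 SD of DMSO wells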;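 further: higher means less YB-1 transcript or more CDIP transcript relative to DMSO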
U2OS ROS induce: ROS inducers in U2OS cancer cells, primary screen, cell-based, H2DCF-DA fluorescence | U2OS ROS induction | ROS induction (% of piperlongumine), % at 10 µM | 2% of 46,000 active; in the data active means ROS induction above about 79%, passing the limit was not always enough; inconclusive means no clear call, values can overlap the other calls
Large screens that a line does not name were inactive.

COc1ccc(-c2ccc(Nc3ccc(OC(F)(F)F)cc3)nn2)cc1	none (no result: YB-1 expression)
CCOc1ccc(S(=O)(=O)N2CCCCC2)cc1-c1nc2c(C(C)(C)C)nn(C)c2c(=O)[nH]1	U2OS ROS induce 170 (no result: YB-1 expression)
COc1ccc(Br)cc1COC(=O)C1c2ccccc2Oc2ccccc21	none
COc1cc2c(cc1OC)CN(C(=O)[C@H]1[C@@H]3C(=O)O[C@@H](c4ccccc4)[C@@H](c4ccccc4)N3[C@@H](c3ccc(OCCO)cc3)[C@]13C(=O)Nc1ccc(C#CC4(O)CCCCCC4)cc13)CC2	none
CC1(C)CC2CC(C)(CN2C(=O)Nc2ccc3snnc3c2)C1 (stereo unspecified)	none (no result: YB-1 expression)
C[C@@H]1CCCCO[C@H](CN(C)Cc2ccc(C(=O)O)cc2)[C@@H](C)CN([C@H](C)CO)C(=O)c2cc(NC(=O)c3ccccc3)ccc2O1	none
COc1ccc(NC(=O)N(C)C[C@@H]2Oc3ccc(NC(=O)NC(C)C)cc3CC(=O)N([C@H](C)CO)C[C@H]2C)cc1	U2OS ROS induce 110.2
COc1cc(CO)ccc1OCC(=O)Nc1ccc(C)cc1	U2OS ROS induce 122 (no result: YB-1 expression)
C=CCN(C(=O)CSc1nc2c(sc3ccccc32)c(=O)n1Cc1cccnc1)c1ccccc1	U2OS ROS induce 154 (no result: YB-1 expression)
C[C@H](CO)N1C[C@H](C)[C@@H](CN(C)Cc2ccc(Oc3ccccc3)cc2)Oc2c(NC(=O)Nc3ccc(F)cc3)cccc2C1=O	U2OS ROS induce 82
COc1ccc(-c2cc(C(F)(F)F)n3ncc(C(=O)NCc4nc5ccccc5[nH]4)c3n2)cc1OC	U2OS ROS induce 151 (no result: YB-1 expression)
CC(C)NC(=O)Cn1c(=O)c2cccn2c2cccnc21	none (no result: YB-1 expression)
COc1ccc(NC(=O)Nc2cccc3c2O[C@@H](CN(C)Cc2ccc(Cl)c(Cl)c2)[C@H](C)CN([C@@H](C)CO)C3=O)cc1	U2OS ROS induce 96
COc1ccc(CCNC(=O)c2ccc3nc4ccc(Cl)cc4c(=O)n3c2)cc1OC	none (no result: YB-1 expression)
COc1ccc(S(=O)(=O)Nc2ccc3c(c2)C(=O)N([C@H](C)CO)C[C@@H](C)[C@@H](CN(C)Cc2ccc(Oc4ccccc4)cc2)O3)cc1	none
NS(=O)(=O)c1ccc(CNC(=O)/C=C/c2ccc3c(c2)OCO3)cc1	none (no result: YB-1 expression)
C[C@@H]1CN([C@@H](C)CO)C(=O)c2cccc(NS(=O)(=O)c3ccccc3)c2O[C@H]1CN(C)Cc1ccc(Cl)c(Cl)c1	U2OS ROS induce 150.8
CN(C)CCNC(=O)c1cc2c(s1)-c1ccccc1S(=O)(=O)C2	none (no result: YB-1 expression)
CC(=O)OC(C(=O)Nc1nc2ccccc2s1)c1ccccc1 (stereo unspecified)	none (no result: YB-1 expression)
CCOc1c(S(=O)(=O)NCc2ccccn2)ccc(Cl)c1Cl	none (no result: YB-1 expression)
C[C@@H]1CN([C@@H](C)CO)C(=O)c2cc(NC(=O)C3CCCCC3)ccc2O[C@H]1CN(C)C(=O)Nc1cccc2ccccc12	YB-1 expression 5.6
Cc1nc2ccc(NC(=O)C(C)(C)C(=O)Nc3ccc4nc(C)c(C)nc4c3)cc2nc1C	none (no result: YB-1 expression)
Cc1cccc(-n2cnc3cc(C(=O)NCCC4=CCCCC4)ccc32)c1	none (no result: YB-1 expression)
C[C@@H]1C[C@@H]2O[C@H]2/C=C/C=C\C(=O)Cc2c(Cl)c(O)cc(O)c2C(=O)O1	U2OS ROS induce 139.5
C[C@H]1CN([C@@H](C)CO)C(=O)c2cc(NS(=O)(=O)c3ccc(Cl)cc3)ccc2O[C@@H]1CN(C)Cc1ccc(C(F)(F)F)cc1	U2OS ROS induce 80.6
COc1ccc(C(=O)COc2ccc(NC(=O)c3cccc([N+](=O)[O-])c3)cc2)cc1	none (no result: YB-1 expression)
O=C(NCC(O)c1ccccc1)c1ccc(Cl)c(S(=O)(=O)N2CCOCC2)c1 (stereo unspecified)	none (no result: YB-1 expression)
CCC(C)S(=O)(=O)c1oc(-c2ccc(C)cc2)nc1S(=O)(=O)c1ccccc1 (stereo unspecified)	U2OS ROS induce 219 (no result: YB-1 expression)
O=C(CCCCC(=O)N/N=C/c1c(F)c(F)c(F)c(F)c1F)NO	U2OS ROS induce 145
C[C@H]1CN([C@@H](C)CO)C(=O)c2cc(NS(=O)(=O)c3cccs3)ccc2O[C@H]1CN(C)Cc1ccc(Oc2ccccc2)cc1	none
COc1cc2c(cc1OC)CN(C(=O)[C@@H]1[C@H]3C(=O)O[C@H](c4ccccc4)[C@H](c4ccccc4)N3[C@H](c3ccccc3OCCO)[C@@]13C(=O)Nc1ccc(C#CC4(O)CCCCCC4)cc13)CC2	U2OS ROS induce 87.8
O=C(Cn1c(=O)oc2cc(S(=O)(=O)NC3CCCCC3)ccc21)N1CCCCCC1	none (no result: YB-1 expression)
COC(=O)COc1ccc(NC(=O)c2ccc(OC)c([N+](=O)[O-])c2)cc1	U2OS ROS induce 118 (no result: YB-1 expression)
O=C(/C=C/N1CCOCC1)c1ccc(Cl)cc1	none (no result: YB-1 expression)
CCCn1cc(SCC(=O)N2N=C(c3cccs3)CC2c2ccc(OC)cc2)c2ccccc21 (stereo unspecified)	none (no result: YB-1 expression)
CCN1/C(=C/C2=CC(=O)CC(C)(C)C2)Sc2ccccc21	U2OS ROS induce 163.6
Cc1noc(C)c1NC(=O)Nc1cccc2c1O[C@H](CN(C)Cc1ccc(Oc3ccccc3)cc1)[C@H](C)CN([C@@H](C)CO)C2=O	none
O=C(N=CNC(=O)c1cccnc1)c1cccnc1	none (no result: YB-1 expression)
Cc1cc(C(F)(F)F)c2c(-c3ccccc3)nn(-c3ccccc3)c2n1	none (no result: YB-1 expression)
C[C@H](CO)N1C[C@H](C)[C@H](CN(C)C(=O)Nc2ccc(C(F)(F)F)cc2)Oc2ccc(NC(=O)Nc3cccc4ccccc34)cc2CC1=O	none
C[C@H](CO)N1C[C@H](C)[C@@H](CN(C)Cc2ccc(Oc3ccccc3)cc2)Oc2ccc(NC(=O)Cc3ccccc3)cc2C1=O	U2OS ROS induce 138
CC(C)NC(=O)Nc1ccc2c(c1)CC(=O)N([C@@H](C)CO)C[C@H](C)[C@H](CN(C)Cc1ccncc1)O2	none
c1ccc(Cn2ccnc2SCc2nnc(-c3ccccc3)o2)cc1	U2OS ROS induce 105 (no result: YB-1 expression)
COc1ccccc1CN(C)C[C@H]1OCc2cnnn2CCCC(=O)N([C@@H](C)CO)C[C@H]1C	none
C[C@H]1CN([C@@H](C)CO)C(=O)c2cc(NC(=O)Nc3ccc(C(F)(F)F)cc3)ccc2O[C@@H]1CN(C)C(=O)Nc1ccc2c(c1)OCO2	none
C[C@H]1CN([C@@H](C)CO)C(=O)c2cc(NC(=O)Nc3cccc4ccccc34)ccc2O[C@@H]1CN(C)C(=O)Nc1ccc(C(F)(F)F)cc1	U2OS ROS induce 80
Cc1ccc(S(=O)(=O)Nc2ccc3c(c2)CC(=O)N([C@@H](C)CO)C[C@@H](C)[C@@H](CN(C)S(=O)(=O)c2cccs2)O3)cc1	none
Cc1ccc(S(=O)(=O)Nc2cccc3c2O[C@@H](CN(C)Cc2ccc(Oc4ccccc4)cc2)[C@H](C)CN([C@@H](C)CO)C3=O)cc1	none
CC(=O)NN1C(=O)c2cccc3c(N(C)C)ccc(c23)C1=O	none (no result: YB-1 expression)
COc1ccc(NC(=O)Nc2ccc3c(c2)C(=O)N([C@H](C)CO)C[C@H](C)[C@H](CN(C)C(=O)Nc2ccc(OC)cc2)OCCCC[C@@H](C)O3)cc1	none
COc1ccc(CCNC(=O)CCn2c(SCC#N)nc3ccccc3c2=O)cc1OC	none (no result: YB-1 expression)
CCCOC(=O)COc1ccc2c(=O)c(-c3ccccc3OC)coc2c1	U2OS ROS induce 236 (no result: YB-1 expression)
COc1cc(O)c2c(=O)c(OC)c(-c3ccc(OC)c(OC)c3)oc2c1	none
COc1ccc2c(c1)c(C(=O)O)c(C)n2CCc1ccc(OC)c(OC)c1	none
Cc1ncoc1C(=O)Nc1ccccc1F	none (no result: YB-1 expression)
C[C@H](CO)N1C[C@H](C)[C@@H](CN(C)Cc2ccccc2)Oc2c(cccc2N(C)C)C1=O	none
C=CCN1C(=O)[C@@]2(O[C@@H](CCn3cc(CCO)nn3)[C@H]([Si](C)(C)c3ccc(OC)cc3)[C@H]2C)c2ccccc21	none
O=C1CCS(=O)(=O)c2ccccc2N1Cc1ccccc1	none (no result: YB-1 expression)
CCN1C(=O)c2ccccc2Sc2ccc(C(=O)NCCc3ccccc3)cc21	none (no result: YB-1 expression)
COC(=O)COc1ccc2c(=O)c(Oc3ccc(OC)cc3)coc2c1	none (no result: YB-1 expression)
COC(CNC(=O)c1cc(-c2ccccn2)nc2ccc(S(=O)(=O)N3CCC(C)CC3)cc12)OC	none (no result: YB-1 expression)
Cc1cc(C)cc(-n2c(C)cc(/C=C3\SC(=O)NC3=O)c2C)c1	none
C[C@@H]1CN([C@@H](C)CO)C(=O)Cc2cc(NC(=O)Nc3cccc4ccccc34)ccc2O[C@@H]1CN(C)C(=O)Nc1ccc(C(F)(F)F)cc1	U2OS ROS induce 162
COC(=O)C1c2c(oc3cc(CO)cc(O)c3c2=O)C=CC1O (stereo unspecified)	U2OS ROS induce 137.0
COc1ccc(NC(=S)NCC2CCCO2)cc1 (stereo unspecified)	none (no result: YB-1 expression)
C=C1C(=O)O[C@H]2C1[C@H](OC(=O)/C(=C/CO)COC(=O)/C(C)=C/CO)CC(=C)[C@@H]1CC(=O)[C@@H](C)[C@@H]12 (stereo partly specified)	U2OS ROS induce 87
CC(C)NC(=O)c1ccccc1N	none (no result: YB-1 expression)
CNC[C@@H]1Oc2ccc(NS(=O)(=O)c3c(C)noc3C)cc2CC(=O)N([C@H](C)CO)C[C@@H]1C	none
O=C1c2ccccc2NC(c2ccccc2)N1N=C1CCCCCC1 (stereo unspecified)	U2OS ROS induce 96
O=C(NCc1sccc1COc1ccc(Cl)cc1)Nc1ccccc1F	none (no result: YB-1 expression)
C[C@@H]1CCCCO[C@@H](CN(C)Cc2ccccc2)[C@@H](C)CN([C@H](C)CO)C(=O)c2cc(NC(=O)c3ccccc3)ccc2O1	U2OS ROS induce 183.9
CC(C)(C)c1ccc(S(=O)(=O)NCC(=O)Nc2ccc3c(c2)OCCO3)cc1	none (no result: YB-1 expression)
S=C(Nc1ccccc1)N1CCC(c2ccccc2)=N1	none (no result: YB-1 expression)

High-throughput results (PubChem BioAssay)
